# Data from the supplement of paper PMC6555819.
# Tests used:
# Test in all cases: PBM binding z-score (relative to random genomic background probes); higher = stronger binding; sequences stand for … in GC…GCGATTGACAGCGTAGAATGAAGG
# [1] = tested on: PPARg:RXRa DBDmut IVT, anti-RXR (DBD mutation: RXRa K156A/R161A, NR concentration 270 nM, RXRa partner concentration 90 nM)
# Procedure, shortened: (§1)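 Regression normalization was applied to scanned fluorescence from custom Agilent 4×180K protein-binding microarrays. Before scanning, arrays were incubated 1 h with ligand-free nuclear receptor dimers, and binding was detected with antibodies against each partner (one per run). Binding z-scores use the random background probes as reference.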
# [2] = tested on: PPARg:RXRa IVT, anti-PPARg (NR concentration 270 nM, RXRa partner concentration 90 nM)
# Procedure, shortened: as §1
# [3] = tested on: PPARg DBDmut:RXRa IVT, anti-PPARg (DBD mutation: PPARg1 K132A/R137A, NR concentration 270 nM, RXRa partner concentration 90 nM)
# Procedure, shortened: as §1
# [4] = tested on: PPARg DBDmut IVT, anti-PPARg (DBD mutation: PPARg1 K132A/R137A, NR concentration 270 nM)
# Procedure, shortened: as §1
# [5] = tested on: PPARg homodimer (NR concentration 180 nM)
# Procedure, shortened: as §1
# [6] = tested on: PXR:RXRa (NR concentration 270 nM, RXRa partner concentration 90 nM)
# Procedure, shortened: as §1
# [7] = tested on: PXR homodimer (NR concentration 270 nM)
# Procedure, shortened: as §1
# [8] = tested on: RARa:RXR (NR concentration 270 nM, RXRa partner concentration 90 nM)
# Procedure, shortened: as §1
# [9] = tested on: RARa homodimer (NR concentration 270 nM)
# Procedure, shortened: as §1
# [10] = tested on: RARb:RXRa (NR concentration 270 nM, RXRa partner concentration 90 nM)
# Procedure, shortened: as §1
# [11] = tested on: RARb homodimer (NR concentration 270 nM)
# Procedure, shortened: as §1
# [12] = tested on: RARg:RXRa (NR concentration 270 nM, RXRa partner concentration 90 nM)
# Procedure, shortened: as §1
# [13] = tested on: RARg homodimer (NR concentration 270 nM)
# Procedure, shortened: as §1
# [14] = tested on: RXRa DBDmut IVT, anti-RXR (DBD mutation: RXRa K156A/R161A, NR concentration 90 nM)
# Procedure, shortened: as §1
# [15] = tested on: RXRa homodimer (NR concentration 180 nM)
# Procedure, shortened: as §1
# [16] = tested on: THRa:RXRa (NR concentration 90 nM, RXRa partner concentration 90 nM)
# Procedure, shortened: as §1
# [17] = tested on: THRa homodimer (NR concentration 90 nM)
# Procedure, shortened: as §1
# [18] = tested on: VDR:RXRa (NR concentration 270 nM, RXRa partner concentration 90 nM)
# Procedure, shortened: as §1
# [19] = tested on: VDR homodimer (NR concentration 270 nM)
# Procedure, shortened: as §1
Sequence,PBM binding z-score [1],PBM binding z-score [2],PBM binding z-score [3],PBM binding z-score [4],PBM binding z-score [5],PBM binding z-score [6],PBM binding z-score [7],PBM binding z-score [8],PBM binding z-score [9],PBM binding z-score [10],PBM binding z-score [11],PBM binding z-score [12],PBM binding z-score [13],PBM binding z-score [14],PBM binding z-score [15],PBM binding z-score [16],PBM binding z-score [17],PBM binding z-score [18],PBM binding z-score [19]
TAGCCTAGCTCATTGGGCCAGTATAGTACGCATC,0.043,-0.244,-0.824,-1.08,-1.36,-0.795,-0.368,-0.451,-1.17,-0.719,-0.698,-0.5,-0.328,-0.683,-0.449,-0.611,-0.587,-0.69,-0.87
GCTCGGAGGACAAGCTCAGAGCTTTGTCCGTAGA,-0.93,-0.339,-0.667,-0.738,-0.886,-0.742,-0.896,-0.828,-1.84,0.862,-0.256,-0.416,0.0982,-0.613,-1.03,0.34,-0.504,-0.646,-0.467
TCTAGTTGGTCACGGAGGTGACACACGACGGGTA,2.02,3.37,1.22,0.542,1.15,0.71,-0.119,0.781,0.338,1.82,1.71,1.6,1.86,0.0966,1.37,1.47,0.665,1.59,0.176
TAGCCTAGGTCATTGGGCGAGTATAGTACGCATC,1.88,3.05,0.311,-0.0966,1.15,1.59,-0.283,2.09,-0.259,3.69,2.6,3.77,4.01,1.2,2.88,2.72,0.571,2.14,1.08
AACACAGGGTCATCGTAGGCCAGAGTACGCACAG,2.2,3.46,1.2,0.514,2.34,4.91,0.707,4.91,0.823,4.3,3.59,5.74,5.13,3.79,6.58,4.5,1.69,5.15,3.84
CCTCGGAGGACAACAGGAGGTCTGAGCTGCCAGA,-0.107,-0.71,-1.05,-1.49,-0.258,-0.738,-0.871,-0.635,-0.516,0.983,0.507,0.123,0.881,-0.213,-0.493,0.56,-0.246,-0.681,-0.289
GCTATTAATTGAAAGGGCAACCGAATGATTCTCG,0.162,0.122,-0.051,-0.0832,1.66,0.52,1.04,0.517,2.31,2.02,1.96,0.91,1.26,0.65,0.421,0.301,-0.3,0.257,0.758
AGAATGAGGTTATTAAGATCAGCGAATTGCGGTC,3.16,2.5,0.614,0.292,0.609,1,0.607,1.22,0.18,1.27,0.651,1.02,0.64,1.95,1.43,2.07,0.43,2.57,0.913
CCTAGTTGGTCTGGAGGTCACACACCGGATATGA,0.138,2.42,-0.0171,0.512,3.95,4.72,1.81,5.16,2.41,3.59,4.22,4.49,3.84,0.895,4.63,3.67,2.69,4.03,2.97
ATATGTACGTTAAGGGTCATTCAGGTTGGTTCGC,0.825,3.15,3.4,3.29,2.8,5.22,2.21,4.96,1.35,3.21,3.82,3.89,2.96,2.12,4.64,3.3,1.45,5.64,4.32
CAAACTAGGTCAAGGTCAAAGGCGGTTTGTGCCA,8.62,8.69,1.56,1.08,4.11,4.86,2.19,5.36,1.25,5.02,5.02,6.14,6.63,3.02,5.77,4.38,3.55,4.87,3.92
ACAGACAGGTGGTGAAGGTAACTCAGGCTATCAT,-0.597,0.0629,-0.371,-0.55,0.0722,-0.271,0.0248,-0.15,0.517,-0.142,0.218,0.00728,-0.0161,-0.443,0.0945,0.769,0.206,-0.0297,-0.381
CTCGAAAGGTCGTGCTCAGGTGAGTAAACCAAAC,0.815,1.96,0.213,0.0254,1.55,3.34,0.175,4.18,0.14,3.98,2.84,5.23,4.05,1.99,4.99,4.08,0.933,2.99,0.941
ACTATTAGTTGACTCAGGGCAACCGATACGACGC,0.402,0.739,1.01,1.08,0.52,0.329,0.569,0.544,0.791,0.893,0.937,0.721,0.905,0.661,0.488,1.5,0.878,0.825,0.644
GCTGCTAGGTGAGGTTGGTCAGCTAACGGGTACG,2.07,0.995,-0.621,-0.843,-0.464,-0.499,-0.63,-0.358,-0.904,0.502,0.45,-0.285,-0.239,-0.389,-0.532,0.337,-0.133,-0.472,-0.159
TCATATAGGTAATACAGGCGAAAGTCGGCATCTA,3.6,2.22,1.28,0.916,0.655,0.46,0.00877,0.48,0.962,0.247,-0.403,0.375,0.171,1.23,0.623,-0.0703,-0.232,0.97,-0.187
CCTTGCAGGCCAATCTGGGTCACTCAAGGCTTGA,4.87,5.67,0.0467,-0.339,0.973,1.02,-0.543,1.59,-0.229,1.53,2.28,1.15,1.42,0.233,0.742,3.61,0.612,0.663,-0.0782
CCGACTGGGGCACAGGTTACCATACTCAGTACGA,3.76,4.97,-0.354,-0.501,1.14,0.174,-0.362,0.462,0.15,1.07,1.07,1.02,0.906,-0.122,0.761,0.272,-0.26,-0.165,-0.0992
TCTATTTGGTCACGGAGGTCACACACGACGGGTA,2.53,4.35,4.5,3.22,3.91,4.86,2.58,4.88,2.06,4.21,4.61,4.91,5.19,1.87,5.34,3.82,3.38,5.87,3.22
ACTCGGAGGACAAAGGTCAGCGCTACGCCAGTGA,0.977,3.82,0.281,-0.509,4.7,3.99,0.485,5.21,1.94,4.73,4.95,6.38,5.4,1.36,5.69,3.54,0.928,3.41,1.34
CTCGAAAGGTCCGTTGAGGTGAGTATACGGATAA,-0.499,0.457,0.113,-0.18,-0.594,0.156,-0.14,0.322,-0.439,1.12,0.529,0.513,0.708,0.119,0.313,4.14,0.988,0.243,0.885
CCAGACAGGTGAGAAGTTAACTCAGCCTCGATTA,0.968,0.347,-0.638,-0.46,0.326,-0.109,0.36,0.0412,0.721,0.4,0.312,0.26,0.42,0.268,0.0935,0.0119,-0.003,-0.0797,-0.158
TAGCCTATGTCATGGGCCAGTATACCACGCGAAC,-0.759,0.165,-0.733,0.201,-0.377,-0.487,-0.151,0.249,-0.171,0.192,0.149,0.192,0.474,-0.981,0.178,-0.349,-0.74,-0.365,-0.627
CCTACTGTGCCACGAAAGGTCATTGATTCAGTGA,5.18,4.39,0.906,0.678,3.62,5.32,1.94,5.05,1.63,3.96,4.67,4.41,3.73,1.43,4.76,3.46,1.67,4.38,2.34
ATCTCTAGGTAAGACTCACTTCAGTGAAGAACGC,1.59,1.19,0.772,1.01,0.77,-0.228,0.171,-0.265,0.334,-0.0456,-0.0357,-0.204,0.301,0.173,-0.184,0.282,0.429,0.175,-0.111
TAGTCTAGGTCATTCAGGGGCCAGTATAGAAAGC,5.32,5.97,1.69,1.74,2.29,2.53,0.48,3.32,0.639,3.73,3.57,5.83,4.7,2.05,2.96,3.63,1.42,3.15,1.88
CCTACAGGGCCATCAGGTCATTGATATCAACGTT,0.49,1.32,-0.452,-0.51,1.27,1.71,0.581,1.89,0.0859,2.38,2.75,2.63,2.35,0.562,1.63,3.26,2.79,2.48,1.45
CTACCAAAGTGAACAAGGTCGTTGATTACTATTC,0.74,0.473,0.238,0.295,0.64,1.76,1.48,1.47,0.789,0.821,1.32,0.65,0.529,1.69,0.996,1.94,1.24,3.07,2.22
GATACAGGTTCAAGGCCAGAGTACGCGTATTGAT,-0.252,0.582,-0.175,-0.432,1.38,1.9,0.971,1.61,0.647,1.79,1.44,1.82,1.3,3.5,2.13,1.55,0.144,3.41,3.82
CCTACTGGGCCAAGGTCATTCATCAGTCAAAGCA,4,4.59,-0.258,-0.0447,2.02,3.93,1.66,3.84,0.345,3.34,3.52,3.84,3.48,1.7,3.42,3.44,2.53,3.55,3.56
